Drawing on PubChem BioAssay, this text covers outcome and Tl flux remaining, % of negative control (stronger effect = lower value) for 39 compounds.

The other results are listed elsewhere or left out. Calls of active or inactive are those of the source.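 The calls were made as follows: active = Primary-screen hit whose thallium flux fell at least 3 control SD below untreated wells in both duplicates, with normal baseline fluorescence; inactive = the rest.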

Inward rectifier potassium channel 2 (Mus musculus), sequence (P35561 whole entry, looked up): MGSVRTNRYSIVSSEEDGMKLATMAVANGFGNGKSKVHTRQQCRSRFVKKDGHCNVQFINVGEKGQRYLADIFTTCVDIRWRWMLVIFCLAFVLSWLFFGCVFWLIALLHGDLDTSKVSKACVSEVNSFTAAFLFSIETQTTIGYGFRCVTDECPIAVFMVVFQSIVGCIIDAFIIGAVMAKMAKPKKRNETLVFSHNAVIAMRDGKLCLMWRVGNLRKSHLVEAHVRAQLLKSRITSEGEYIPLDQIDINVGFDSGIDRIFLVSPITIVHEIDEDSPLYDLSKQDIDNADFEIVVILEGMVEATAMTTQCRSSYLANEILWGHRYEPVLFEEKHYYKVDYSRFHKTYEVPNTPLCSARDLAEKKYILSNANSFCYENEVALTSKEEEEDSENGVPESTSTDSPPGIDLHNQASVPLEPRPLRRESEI

This assay addresses Inward rectifier potassium channel 2 (Mus musculus) (UniProt P35561). Kind of assay: inhibition of Kir2.1 inward rectifier potassium flux – cell-based, FluxOR thallium flux, duplicate, confirmation (AID 2032). Particulars: Kir2.1-expressing cells, FluxOR thallium flux fluorescence, at 10 µM; stronger effect = lower value.
As to `CN(c1ccccc1)S(=O)(=O)c1ccc(Cl)c(C(=O)OCC(=O)NCc2ccco2)c1`, the compound was classed as inactive.
For `Cc1cccc(NC(=O)c2nc(S(=O)(=O)Cc3ccccc3)ncc2Cl)c1`, the compound was classed as inactive.
For the compound `Cc1nnc(SCc2ccc(C(=O)c3ccc(Cl)cc3)o2)n1-c1ccccc1`, the Tl flux remaining, % of negative control (stronger effect = lower value) is 66% (active).
`C/C=C(/C)C(=O)OC1Cc2c(ccc3ccc(=O)oc23)OC1(C)C` (centres undefined): the Tl flux remaining, % of negative control (stronger effect = lower value) is 63% (active).
Consider `O=C(/C=C/Sc1ncn[nH]1)c1ccc(Cl)cc1`, for which the compound was classed as inactive.
For `CC1=NN(C(=O)c2ccc(Br)cc2)C(O)(c2ccccc2)C1` (centres undefined), the compound was classed as inactive.
In the case of `CN1CCN(CCCCOc2ccccc2-c2ccccc2)CC1`, the Tl flux remaining, % of negative control (stronger effect = lower value) is 48.5% (active).
Consider `Cc1ccc(C(=O)Nc2nnc(C3=COCCO3)o2)cc1C`, for which the compound was classed as inactive.
Take `COc1ccc(-c2n[nH]c(C)c2-c2ccccc2OC)c(O)c1`: the compound was classed as inactive.
For the compound `Clc1cccc(Cl)c1OCCOCCNCc1ccccc1`, the Tl flux remaining, % of negative control (stronger effect = lower value) was 33% (active).
Regarding `CCCc1nc2sc3c(c2c(=O)n1NC(=O)CCCl)CCCC3`, the compound was called inactive.
Turning to `CCOC(=O)NC(C(F)(F)F)(C(F)(F)F)P(=O)(c1ccccc1)c1ccccc1`, the call was inactive.
Regarding `CCc1ccccc1NC(=O)[C@@H]1CCC(=O)N1C1OC(=O)c2c1ccc(OC)c2OC` (some centres undefined), the result was inactive.
Regarding `CC1COc2ccccc2N1S(=O)(=O)c1ccccc1` (centres undefined), the Tl flux remaining, % of negative control (stronger effect = lower value) was 60% (active).
`O=C(NCCc1c[nH]c2ccccc12)C1CCN(Cc2ccc(Br)cc2)CC1`: the Tl flux remaining, % of negative control (stronger effect = lower value) was 62% (active).
On to `O=C(Cc1c[nH]c2ccccc12)OCCOC(=O)Cc1c[nH]c2ccccc12`, for which the Tl flux remaining, % of negative control (stronger effect = lower value) was 48.5% (active).
On the same count and under the same terms, the value for `CCCc1cc(=O)[nH]c(SCC(=O)c2cc(C)n(CCC)c2C)n1` was 60% (active); that for `COCCNC(=O)COc1ccc(N(C)S(=O)(=O)c2ccc3ccccc3c2)cc1` was 58% (active).
In the case of `O=C(CCCN1CCc2[nH]c3ccc(F)cc3c2C1)c1ccc(F)cc1`, the Tl flux remaining, % of negative control (stronger effect = lower value) was 46% (active).
In the case of `O=C(Nc1cccc(-c2cscn2)c1)C1CCN(Cc2ccsc2)CC1`, the Tl flux remaining, % of negative control (stronger effect = lower value) was 44% (active).
Turning to `CC1(C)NC(=O)N(CCCCSc2ccc(Cl)cc2)C1=O`, the Tl flux remaining, % of negative control (stronger effect = lower value) was 46% (active).
As to `CC(C)(C)c1cc2cccnc2n1Cc1cccc(F)c1`, the Tl flux remaining, % of negative control (stronger effect = lower value) is 72% (active).
Regarding `CC(NCc1ccccc1OC1CCCC1)c1ccccc1` (centres undefined), the Tl flux remaining, % of negative control (stronger effect = lower value) is 23.5% (active).
With `CC1(c2ccccc2Cl)NC(=O)N(CC(=O)NC(=O)NCc2ccco2)C1=O` (centres undefined), the result was inactive.
With `Cc1cc(C)nc(SCc2nnc(SCC(=O)OC3CCCCC3)o2)n1`, the Tl flux remaining, % of negative control (stronger effect = lower value) is 28% (active).
With `COc1ccc(C(=O)Nc2ncc3c(n2)-c2ccccc2CC3)cc1`, the result was inactive.
For the compound `CC(C)(c1ccccc1)c1ccc(OCCN)cc1`, the Tl flux remaining, % of negative control (stronger effect = lower value) was 30.5% (active).
On to `CCCn1c(C2CCCN2c2nc(-c3ccc(C)cc3)cs2)nc2cc(Cl)c(N3CCCCC3)cc21` (centres undefined), for which the call was inactive.
Take `Cc1ccc(Nc2c3c(nc4ccccc24)CCC3)cc1`: the Tl flux remaining, % of negative control (stronger effect = lower value) is 16% (active).
For `COc1ccc(C(O)(C2CCCCC2)C(CN2CCCC2)c2ccccc2)cc1` (centres undefined), the Tl flux remaining, % of negative control (stronger effect = lower value) was 49% (active).
In the case of `COc1cccc(CN(C)CC2CCCN(CCc3ccc(Cl)cc3)C2)c1OC` (centres undefined), the Tl flux remaining, % of negative control (stronger effect = lower value) is 49% (active).
With `Cc1ccc(S(=O)(=O)N2CCN(C(=O)COC(=O)c3c(C)cc(C)cc3C)CC2)c(C)c1`, the call was inactive.
As for `Cc1cc2cc3c(cc2nc1SCC(=O)Nc1c(C)cccc1C)CCC3`, the result was inactive.
Turning to `Cc1ccccc1C(=O)NCCN=C1NS(=O)(=O)c2ccccc21`, the result was inactive.
Regarding `CC(C)(c1ccccc1)c1ccc(OCCN2CCCC2)cc1`, the Tl flux remaining, % of negative control (stronger effect = lower value) is 44% (active).
On to `O=C(NCc1ccc2c(c1)OCO2)C12CC3CC(CC(C3)C1)C2`, for which the compound was classed as inactive.
`S=C(Nc1ccc(Br)cc1)NC1CCN(Cc2ccccc2)CC1`: the Tl flux remaining, % of negative control (stronger effect = lower value) was 48% (active).
As to `CC(C)Cc1nnc(NC(=O)CCc2ccccc2)s1`, the call was inactive.
With `C=CCc1cc(S(=O)(=O)c2ccc(O)c(CC=C)c2)ccc1O`, the Tl flux remaining, % of negative control (stronger effect = lower value) was 40.5% (active).
